# Screening results (PubChem)
# E coli Lon inh = E. coli protease La inhibition. P0A9M0. purified E. coli Lon protease, fluorescence polarization. inhibition, % at 7.94 µM. 0.42% of 360,000 active; in the data active = inhibition above about 13%, passing the limit was not always enough;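 also: 0% = enzyme with probe and DMSO and 100% = no enzyme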
# MEX-5 binding = C. elegans MEX-5 TCR-2 RNA binding activity; MEX-5/FITC-TCR2 RNA binding, fluorescence polarization; stronger effect = lower value; activity score (negative = inhibition of binding), % at 10 µM; 0.38% of 300,000 active; AID 1832;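 active = inhibition past about -25% in most replicates, and total fluorescence under double the plate's negative control median, limit read from the data; inconclusive = replicates evenly split on the limit, or fluorescence at least double controls; inactive = too little inhibition in most replicates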;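 also: 0% = DMSO and -100% = 5 µM competing unlabeled TCR2 RNA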
# Target sequence (Q9XUB2 whole entry, looked up): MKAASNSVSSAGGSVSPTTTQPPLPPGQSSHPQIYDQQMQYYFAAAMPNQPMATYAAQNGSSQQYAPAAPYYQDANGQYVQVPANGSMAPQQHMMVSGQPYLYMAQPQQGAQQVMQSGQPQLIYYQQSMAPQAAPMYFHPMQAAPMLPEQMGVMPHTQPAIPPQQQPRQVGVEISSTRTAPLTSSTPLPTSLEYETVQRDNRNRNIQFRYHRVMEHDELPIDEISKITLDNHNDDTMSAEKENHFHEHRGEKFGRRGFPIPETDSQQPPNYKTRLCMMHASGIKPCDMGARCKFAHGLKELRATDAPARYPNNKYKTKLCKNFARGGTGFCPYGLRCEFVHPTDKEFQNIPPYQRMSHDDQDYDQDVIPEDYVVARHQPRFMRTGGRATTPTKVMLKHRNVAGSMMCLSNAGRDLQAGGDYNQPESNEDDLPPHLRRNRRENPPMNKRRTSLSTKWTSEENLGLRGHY
# GLD-1 RNA inh = GLD-1-TGE RNA interaction inhibition (C. elegans); Q17339; purified GLD-1 + fluorescein TGE RNA, fluorescence polarization; inhibition, % at 5.96 µM; 0.44% of 320,000 active;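 active = percent inhibition above a per-plate cutoff, the plate mean of test compounds plus 3 SD, cut at about 30% in these data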;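 also: 0% = DMSO wells with GLD-1 and probe and 100% = wells lacking GLD-1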
# EBV gp42 inh = EBV gp42 inhibition; Fluorescence polarization binding assay, mP read-out; AID 1085; Q1HVG2; 0.42% of 220,000 active; inhibition, % (tested at 21.74 µM); in the data active = inhibition above about 50%
# BCLXL inh = inhibitors of human Bcl-xL; Q07817; GST-Bcl-xL / FITC-Bim BH3 peptide fluorescence polarization; inhibition, % at 10.9 µM; 0.7% of 320,000 active;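 active = inhibition above the mean of all tested compounds plus 3 SD, cutoff set per campaign, cut at about 30% in these data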;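 also: 0% = DMSO wells and 100% = unlabeled Bim-BH3 peptide competitor; inhibitors lower millipolarization by displacing the labeled peptide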
# The depositor's hits bear a star; i = inactive; ? = inconclusive; . = no result given. This is a sample that favours compounds with a hit; in the whole collection about 1.3% have one here.
SMILES,E coli Lon inh,MEX-5 binding,GLD-1 RNA inh,EBV gp42 inh,BCLXL inh
CC(=O)CC1(C)OC(N)=C(C#N)C1(C#N)C#N (configuration not stated),8,-1,57*,.,45*
COc1cc2c(cc1OC)CN(CC(=O)Nc1cccc([N+](=O)[O-])c1)CC2,2,-2,-3,.,8
O=C(O)C1CC(O)CN1c1nc(Cl)ccc1[N+](=O)[O-] (configuration not stated),11,-4,25,16,37*
Cc1ccc(S(=O)(=O)N2CCC(C(=O)OCC(=O)N3CC(C)CC(C)C3)CC2)cc1C (configuration not stated),2,-1,2,.,3
O=S(=O)(Nc1ccc(-c2cnco2)cc1)c1ccccc1,-5,-2,10,-8,31*
O=C(O)C1CCCN1c1nc(-c2ccc(Cl)c(Cl)c2)cc(C(F)(F)F)n1 (configuration not stated),-2,.,1,.,8
CN(CC(=O)Nc1ccc(Cl)c(Cl)c1)Cc1nnc(-c2ccc(F)cc2)o1,10,1,1,-9,3
COc1ccc(-c2csc(C(C#N)=C(O)CSc3nccn3C)n2)cc1OC,-30,.,.,.,.
CN1C(=O)/C(=C\c2ccccc2F)Sc2ccc(C(=O)NC3CCN(Cc4ccccc4)CC3)cc21,9,1,-2,.,5
O=c1cc(O)c2sc3nc(-c4cccnc4)cc(C(F)(F)F)c3c2[nH]1,-9,-10,13,42,40*
O=C(CSc1ccsc1[N+](=O)[O-])Nc1cc(F)ccc1F,-9,-2,.,91*,.
COc1cccc(/C=C/C(=O)OCC(=O)Nc2ccc(Cl)cn2)c1,14*,5,-5,-18,0
Cc1ccc([N+](=O)[O-])cc1N=Nc1c(C)[nH]n(C(N)=S)c1=O,1,2,0,.,4
Cc1ccc(S(=O)(=O)[N-]c2nc3ccccc3nc2-n2cc[n+](Cc3ccccc3)c2)cc1,-10,3,7,0,8
Cc1cccn2c(=O)c3cc(C(N)=S)c(=N)n(CCCOC(C)C)c3nc12,-22,-8,-2,-7,34*
CN1CCc2c(sc3c2C(=O)NC(c2ccco2)N3)C1 (configuration not stated),-3,-6,9,-23,38*
CCN(CC(=O)NCc1ccc(Cl)cc1)C(=O)c1ccc(S(=O)(=O)N(C)C)cc1,2,1,0,-16,0
COc1ccc(CCn2c(=N)c(C(=O)NC3CCCCC3)cc3c(=O)n4ccccc4nc32)cc1,-3,-45*,0,.,9
CC(=O)N1C(C)(C)CC(=NOS(=O)(=O)c2ccccc2)CC1(C)C,9,.,.,3,.
Fc1ccc(CNCCC(Cc2ccccc2)c2ccco2)cc1 (configuration not stated),-4,2,3,-9,11
CCc1ccc[n+](-c2[nH]c(=O)sc2/C=N/N=C(\[O-])c2ccncc2)c1,3,-3,5,.,2
Nc1nn2c(-c3ccccc3)cc(=O)[nH]c2c1N=Nc1ccc(Br)cc1,-8,.,.,60*,.
Cc1c(C#N)c2ncnc(-c3ccccc3)c2n1-c1ccccc1,6,1,7,60*,7
Cc1ccc(NC(=O)CSCc2cc(=O)n3ccsc3n2)cc1,-7,0,-3,.,4
COC(=O)C1=C(C)NC2=C(C(=O)CCC2)C1c1ccsc1 (configuration not stated),.,-3,.,5,.
SMILES,E coli Lon inh,MEX-5 binding,GLD-1 RNA inh,EBV gp42 inh,BCLXL inh
O=C(COC(=O)CCc1c[nH]c2ccccc12)Nc1ccccc1,-2,.,.,.,.
NC(=O)c1cc(N=Nc2c(N)[nH]n(-c3c(Cl)cc(Cl)cc3Cl)c2=O)ccc1Cl,-1,-1,-4,7,12
Cn1c(CNc2ccc(O)cc2)nc2ccccc21,21,-1,92*,.,56*
CCOC(=O)CNc1nc(Cl)nc(Nc2ccc(Cl)cc2)n1,11,3,4,-2,5
CCCCNC(=O)C1CC(=O)N(CCc2ccc(C)cc2)C1 (configuration not stated),8,-3,-2,.,5
Oc1[nH]c2ccccc2c1N=Nc1ccc(F)cc1,i,-62*,-27,-122,-70
CSc1ccccc1NC(=O)CSc1nnnn1-c1ccccc1SC,-5,-4,9,-10,5
Cc1ccc([C@H]2N[C@]3(CCCN(Cc4ccco4)C3=O)[C@H]3C(=O)N(Cc4ccccc4)C(=O)[C@@H]23)cc1,0,.,.,.,.
O=C(Cn1c2ccccc2c(=O)c2ccccc21)N/N=C/c1cc([N+](=O)[O-])ccc1N1CCCCCC1,0,-1,0,-93,9
COc1ccc(/C=C/c2nc3sc4c(c3c(=O)o2)CCC4)cc1,-2,-30*,-1,.,1
CCNC(=O)c1cc2c(=O)n3cccc(C)c3nc2n(CCc2ccccc2)c1=N,6,-66*,-2,-14,16
Cc1ccc(N2C(=O)C3C(C(=O)c4ccccc4)=NN(c4ccccc4)C3C2=O)cc1 (configuration not stated),1,?,-11,53*,1
Cc1cc(O)c(CN(C)C)c2c1C(=O)/C(=C/c1ccco1)O2,-24,-37*,26,.,62*
C[C@@H]1CN([C@@H](C)CO)C(=O)c2cc(NS(C)(=O)=O)ccc2O[C@@H](C)CCCCO[C@H]1CN(C)Cc1ccc2c(c1)OCO2,0,.,.,.,.
Cc1sc(NC(=O)c2ccco2)c(CN2CCCCC2)c1C,4,-11,31,-11,38*
COc1cccc(C(=O)/C=C/Nc2cccc(O)c2)c1,13,0,14,-14,86*
NC(=O)c1c(NC(=O)C2COc3ccccc3O2)sc2c1CCN(Cc1ccccc1)C2 (configuration not stated),-306,-62*,-64,-98,-44
O=C(NCCN1CCOCC1)c1ccc(NC(=O)c2ccc(Br)o2)cc1,2,.,.,.,.
O=C(O)C1Nc2ccc(OC(F)(F)F)cc2C2C=CCC12 (configuration not stated),.,-17,0,.,48*
O=C(COC(=O)CCS(=O)(=O)c1ccccc1)Nc1ccc(N2CCCCC2)cc1,9,.,3,.,-4
O=C(NCCc1ccc(Cl)cc1)C1CCN(c2ncccn2)CC1,-2,1,5,5,7
Cc1[nH]c(=O)[nH]c(=O)c1CSCC(=O)OCC(=O)Nc1ccccn1,6,-11,13,51*,9
CC(C)c1ccc2nc3sc(C(=O)N4CCc5ccccc5C4)c(N)c3cc2c1,4,-16,-17,20,7
